Test results reported in PubChem BioAssay (Tox21).
Values joined by “and” are separate entries in the source; they are usually repeats but may differ in a detail not shown here. Identical values can stand only once. Results filed as inconclusive are left out. Some compounds were tested as several samples or in several runs, with calls that do not always agree. Active and inactive are the calls of the source. Unless noted, the call rests on the fitted dose curve; in most records, active means well fitted curve in the direction sought with a large enough effect in the repeat runs; inconclusive means weak or mixed curves; inactive means no such curve, though single readings can be large; an effect the other way counts as inactive or inconclusive.

Assays:
[1] = qHTS assay to identify small molecule that activate the aryl hydrocarbon receptor (AhR) signaling pathway - cell viability counter screen (AID 743086); further: nearly all actives have a fitted effect of over 45% in size; further: potency means the concentration at half of the fitted maximal effect
In short: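 Cytotoxicity counter screen: CellTiter-Fluor signal (30 min, 37 C) in 4000 HepG2 cells/well carrying the DRE-luciferase reporter, following 24 h compound exposure at 37 C.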

[2] = target: Peroxisome proliferator-activated receptor gamma (Homo sapiens) (UniProt P37231); experiment: qHTS assay to identify small molecule agonists of the peroxisome proliferator-activated receptor gamma (PPARg) signaling pathway (AID 743094; active means well fitted activation curve with a large enough effect in the signal ratio in the repeat runs, not every such curve was filed as active; the % refers to the signal ratio; further: potency means the concentration at half of the fitted maximal effect)
Sequence of Peroxisome proliferator-activated receptor gamma (Homo sapiens) (P37231 whole entry, looked up): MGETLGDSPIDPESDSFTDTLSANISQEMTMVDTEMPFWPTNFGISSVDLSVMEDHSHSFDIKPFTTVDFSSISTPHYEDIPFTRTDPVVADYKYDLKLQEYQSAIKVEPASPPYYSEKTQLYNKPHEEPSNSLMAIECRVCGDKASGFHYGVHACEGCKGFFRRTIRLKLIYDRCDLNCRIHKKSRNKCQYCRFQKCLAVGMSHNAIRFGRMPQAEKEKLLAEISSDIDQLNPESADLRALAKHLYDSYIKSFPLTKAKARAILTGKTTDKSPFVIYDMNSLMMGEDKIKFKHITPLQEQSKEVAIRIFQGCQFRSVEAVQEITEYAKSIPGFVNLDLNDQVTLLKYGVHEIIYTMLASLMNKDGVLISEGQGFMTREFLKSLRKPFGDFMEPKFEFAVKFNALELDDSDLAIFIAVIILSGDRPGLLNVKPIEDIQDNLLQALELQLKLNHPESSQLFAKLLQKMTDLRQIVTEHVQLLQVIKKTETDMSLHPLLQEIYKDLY
In short: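 Agonist activity was taken from a beta-lactamase reporter (FRET substrate, 1 h at room temperature) in HEK293H cells carrying a PPARg UAS-bla construct. Compounds in DMSO were incubated 17 h at 37C after a 5 h cell pre-incubation.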

[3] = target: Peroxisome proliferator-activated receptor gamma (Homo sapiens) (UniProt P37231); experiment: qHTS assay to identify small molecule antagonists of the peroxisome proliferator-activated receptor gamma (PPARg) signaling pathway (AID 743191; calls by dose curve; further: nearly all actives have a fitted effect of over 30% in size; further: potency means the concentration at half of the fitted maximal effect)
In short: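 Beta-lactamase reporter under UAS control in HEK293H PPARg-bla cells; compound treatment 17 h at 37C. Read-out: fluorescence intensity after 1 h room-temperature incubation with LiveBLAzer B/G FRET substrate.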

[4] = qHTS assay to identify small molecule antagonists of the peroxisome proliferator-activated receptor gamma (PPARg) signaling pathway - cell viability counter screen (AID 743194); further: nearly all actives have a fitted effect of over 55% in size
In short: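 Viability was measured as CellTiter-Glo luminescence in GeneBLAzer PPARg UAS-bla HEK293H cells. These cells had been exposed 17 h at 37 C to compounds together with rosiglitazone at 50 nM final, with the beta-lactamase readout taken in the same wells.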

[5] = qHTS assay for small molecule agonists of the antioxidant response element (ARE) signaling pathway (AID 743202; active means well fitted activation curve with a large enough effect in the signal ratio in the repeat runs, not every such curve was filed as active; the % refers to the signal ratio; further: potency means the concentration at half of the fitted maximal effect)
In short: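 After 16 hours of compound treatment at 37 C, HepG2 cells with a stably integrated ARE-driven beta-lactamase reporter were loaded 2 hours at room temperature with LiveBLAzer B/G FRET substrate and fluorescence intensity measured.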

[6] = qHTS assay for small molecule agonists of the antioxidant response element (ARE) signaling pathway - cell viability counter screen (AID 743203; calls by dose curve; further: nearly all actives have a fitted effect of over 55% in size; further: potency means the concentration at half of the fitted maximal effect)
In short: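 Viability counter screen: CellTiter-Glo luminescence, read after 30 min at room temperature, in ARE-bla HepG2 wells. Compound exposure lasted 16 h at 37C/5% CO2, following a 5 h pre-incubation of the cells after plating.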

[7] = qHTS assay for small molecule activators of the heat shock response signaling pathway - cell viability counter screen (AID 743209); further: nearly all actives have a fitted effect of over 50% in size
In short: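 Cytotoxicity counter screen run in the same wells as the heat-shock bla reporter assay: HeLa HSE-bla cells, 5 h compound exposure at 37 C, viability read by CellTiter-Glo luminescence.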

[8] = qHTS assay for small molecule activators of the heat shock response signaling pathway (AID 743210; active means well fitted activation curve with a large enough effect in the signal ratio in the repeat runs, with a control signal flat, not every such curve was filed as active; the % refers to the signal ratio; further: series mostly up to about 63 µM)
In short: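 Compound exposure lasted 5 h at 37 C in HeLa cells carrying a heat-shock-element-driven beta-lactamase reporter. Read-out: fluorescence intensity after 2.5 h room-temperature loading with LiveBLAzer B/G FRET substrate.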

[9] = qHTS assay to identify small molecule agonists of the peroxisome proliferator-activated receptor delta (PPARd) signaling pathway - cell viability counter screen (AID 743211); further: nearly all actives have a fitted effect of over 55% in size; further: potency means the concentration at half of the fitted maximal effect
In short: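 Viability was measured as CellTiter-Glo luminescence (30 min, room temperature) in the same wells as the beta-lactamase readout. GeneBLAzer PPARd UAS-bla HEK293H cells received compound after 5 h plating and were incubated 17 h at 37 C.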

[10] = target: Peroxisome proliferator-activated receptor delta (Homo sapiens) (UniProt Q03181); experiment: qHTS assay to identify small molecule agonists of the peroxisome proliferator-activated receptor delta (PPARd) signaling pathway (AID 743212; calls by dose curve)
Sequence of Peroxisome proliferator-activated receptor delta (Homo sapiens) (Q03181 whole entry, looked up): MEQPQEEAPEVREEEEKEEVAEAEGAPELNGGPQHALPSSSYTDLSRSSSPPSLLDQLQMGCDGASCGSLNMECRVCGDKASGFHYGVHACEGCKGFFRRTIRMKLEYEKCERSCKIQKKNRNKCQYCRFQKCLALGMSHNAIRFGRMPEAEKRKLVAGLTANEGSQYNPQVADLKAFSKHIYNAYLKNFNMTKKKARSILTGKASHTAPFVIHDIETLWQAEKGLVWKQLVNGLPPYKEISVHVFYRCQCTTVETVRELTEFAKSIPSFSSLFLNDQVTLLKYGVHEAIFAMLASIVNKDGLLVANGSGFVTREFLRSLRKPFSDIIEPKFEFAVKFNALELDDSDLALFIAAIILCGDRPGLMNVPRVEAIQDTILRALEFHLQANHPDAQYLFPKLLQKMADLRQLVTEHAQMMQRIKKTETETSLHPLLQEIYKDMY
In short: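 Beta-lactamase reporter readout: a ratiometric FRET signal from the LiveBLAzer substrate after 2 h at room temperature. Compound exposure at 37 °C in PPARδ-bla HEK293H cells driven by an upstream activator sequence.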

Measured: Potency

C=C(C)OC(C)=O
not listed: [10]
inactive: all other assays above

c1ccc2[nH]c(-c3cscn3)nc2c1
inactive: all assays above

CCOCCO
not listed: [10]
inactive: all other assays above

NC(=O)N1c2ccccc2C=Cc2ccccc21
inactive: all assays above

CC1(C)O[C@@H]2[C@@H](CO[C@@]3(COS(N)(=O)=O)OC(C)(C)O[C@@H]23)O1
not listed: [9] | [10]
inactive: all other assays above

CN(C)Cc1cc(CN(C)C)c(O)c(CN(C)C)c1
not listed: [10]
inactive: all other assays above

CCCCNC(=O)NS(=O)(=O)c1ccc(N)cc1
inactive: all assays above

CCCCCCCCCCCCCCCCCC(=O)OCC(O)CO (configuration not stated)
inactive: all assays above

Oc1cccc(O)c1
inactive: all assays above

CCN(CC)CCOC(=O)c1ccc(N)cc1
not listed: [10]
inactive: all other assays above

COCCOCCOC
inactive: all assays above

CCCCOC(=O)CCCCCCCCC(=O)OCCCC
not listed: [10]
inactive: all other assays above

OC[C@@H](O)[C@@H](O)[C@H](O)[C@H](O)CO
not listed: [10]
inactive: all other assays above

Cc1ccc(O)c(-n2nc3ccccc3n2)c1
active: [5] 60.6 µM
inactive: all other assays above

COC(=O)c1ccc(C=O)cc1
inactive: all assays above

O=C(O)Cc1cccc2ccccc12
active: [2] 27.5 µM
inactive: all other assays above

CN(C)C=O
not listed: [10]
inactive: all other assays above

Nc1cccc(N)c1
not listed: [9] | [10]
inactive: all other assays above

Cc1cccc2ccccc12
inactive: all assays above

C1CNCCN1
not listed: [10]
inactive: all other assays above

C=C(C)C(N)=O
not listed: [10]
inactive: all other assays above

O=C(O)CN(CC(=O)O)CC(=O)O
55.3 µM (active) and inactive: [5]
inactive: all other assays above

O=c1c(-c2ccc(O)cc2)coc2cc(O)cc(O)c12
active: [3] 48.1 µM and 38.9 µM | [5] 6.74 µM and 10.6 µM
inactive: all other assays above

C[C@]12C=CC(=O)C=C1CC[C@@H]1[C@@H]2C(=O)C[C@@]2(C)[C@H]1CC[C@]2(O)C(=O)CO
not listed: [10]
inactive: all other assays above

CC(C)CC(C)CC(O)CC(C)C (configuration not stated)
inactive: all assays above

Cn1cnc2c1c(=O)[nH]c(=O)n2C
inactive: all assays above

CC(O)COc1ccccc1 (configuration not stated)
inactive: all assays above

CCN1CCCC1=O
not listed: [9] | [10]
inactive: all other assays above

N[C@@H](Cc1c[nH]c2ccc(O)cc12)C(=O)O
inactive: all assays above

Cc1cccc(C)c1O
inactive: all assays above

COc1ccc(C(=O)c2ccccc2)c(O)c1
not listed: [9]
inactive: all other assays above

O=C1CCCCCN1
not listed: [9]
inactive: all other assays above

CC(C)(C)NCC(O)c1ccc(O)c(CO)c1 (configuration not stated)
not listed: [9]
inactive: all other assays above

CC(=O)c1ccc(S(=O)(=O)NC(=O)NC2CCCCC2)cc1
not listed: [9]
inactive: all other assays above

COc1ccccc1O
inactive and 24.5 µM (active): [6]
not listed: [9]
inactive: all other assays above

CCCCC/C(C=O)=C\c1ccccc1
not listed: [9]
inactive: all other assays above

CC(C)Cc1ccc(C(C)C(=O)O)cc1 (configuration not stated)
not listed: [9]
inactive: all other assays above

COCC(C)N (configuration not stated)
not listed: [9]
inactive: all other assays above

O=[N+]([O-])c1ccc(O)cc1
54.5 µM (active) and inactive: [1]
not listed: [9]
inactive: all other assays above

Nc1ccc(N=Nc2ccccc2)c(N)n1
inactive and 26.6 µM (active): [5]
43.9 µM (active) and inactive: [9]
inactive: all other assays above

C=CC(=O)NC(C)(C)CS(=O)(=O)O
not listed: [9]
inactive: all other assays above

CCCCOCCOCCOC(C)=O
not listed: [9]
inactive: all other assays above

N[C@@H](Cc1c[nH]c2ccccc12)C(=O)O
not listed: [9]
inactive: all other assays above

CCCCCCCCCCCCCC(=O)OC(C)C
not listed: [9]
inactive: all other assays above

NC(N)=NC(N)=NCCc1ccccc1
active: [5] 6.08 µM and 6.68 µM
not listed: [9]
inactive: all other assays above

NC(=O)c1ccc([N+](=O)[O-])cc1Cl
not listed: [9]
inactive: all other assays above

C=CCOC(=O)CC(C)C
inactive: all assays above

O=C(OCc1ccccc1)c1ccccc1
not listed: [9]
inactive: all other assays above

Cc1c(N(C)CS(=O)(=O)O)c(=O)n(-c2ccccc2)n1C
not listed: [9]
inactive: all other assays above
